# The supplement of paper PMC6555819
# Key:
# Experiment in all cases: PBM binding z-score (relative to random genomic background probes); higher = stronger binding; sequences stand for … in GC…GCGATTGACAGCGTAGAATGAAGG
# [1] = test system: PPARg:RXRa DBDmut IVT, anti-RXR (DBD mutation: RXRa K156A/R161A, NR concentration 270 nM, RXRa partner concentration 90 nM)
# Outline: (§1)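 Regression normalization was applied to scanned fluorescence from custom Agilent 4×180K protein-binding microarrays. Before scanning, arrays were incubated 1 h with ligand-free nuclear receptor dimers, and binding was detected with antibodies against each partner (one per run). Binding z-scores use the random background probes as reference.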
# [2] = test system: PPARg:RXRa IVT, anti-PPARg (NR concentration 270 nM, RXRa partner concentration 90 nM)
# Outline: as §1
# [3] = test system: PPARg DBDmut:RXRa IVT, anti-PPARg (DBD mutation: PPARg1 K132A/R137A, NR concentration 270 nM, RXRa partner concentration 90 nM)
# Outline: as §1
# [4] = test system: PPARg DBDmut IVT, anti-PPARg (DBD mutation: PPARg1 K132A/R137A, NR concentration 270 nM)
# Outline: as §1
# [5] = test system: PPARg homodimer (NR concentration 180 nM)
# Outline: as §1
# [6] = test system: PXR:RXRa (NR concentration 270 nM, RXRa partner concentration 90 nM)
# Outline: as §1
# [7] = test system: PXR homodimer (NR concentration 270 nM)
# Outline: as §1
# [8] = test system: RARa:RXR (NR concentration 270 nM, RXRa partner concentration 90 nM)
# Outline: as §1
# [9] = test system: RARa homodimer (NR concentration 270 nM)
# Outline: as §1
# [10] = test system: RARb:RXRa (NR concentration 270 nM, RXRa partner concentration 90 nM)
# Outline: as §1
# [11] = test system: RARb homodimer (NR concentration 270 nM)
# Outline: as §1
# [12] = test system: RARg:RXRa (NR concentration 270 nM, RXRa partner concentration 90 nM)
# Outline: as §1
# [13] = test system: RARg homodimer (NR concentration 270 nM)
# Outline: as §1
# [14] = test system: RXRa DBDmut IVT, anti-RXR (DBD mutation: RXRa K156A/R161A, NR concentration 90 nM)
# Outline: as §1
# [15] = test system: RXRa homodimer (NR concentration 180 nM)
# Outline: as §1
# [16] = test system: THRa:RXRa (NR concentration 90 nM, RXRa partner concentration 90 nM)
# Outline: as §1
# [17] = test system: THRa homodimer (NR concentration 90 nM)
# Outline: as §1
# [18] = test system: VDR homodimer (NR concentration 270 nM)
# Outline: as §1
Sequence,PBM binding z-score [1],PBM binding z-score [2],PBM binding z-score [3],PBM binding z-score [4],PBM binding z-score [5],PBM binding z-score [6],PBM binding z-score [7],PBM binding z-score [8],PBM binding z-score [9],PBM binding z-score [10],PBM binding z-score [11],PBM binding z-score [12],PBM binding z-score [13],PBM binding z-score [14],PBM binding z-score [15],PBM binding z-score [16],PBM binding z-score [17],PBM binding z-score [18]
ATATGGAGGTTATCGGGTCATTCAGTTTGCGCAT,4.66,4.91,1.95,1.8,2.89,4.61,8.4,4.75,1.62,3.26,3.56,4.27,3.28,2.19,4.9,3.71,3,4.69
TCGAGTAGGTGAGTCGGGGCATTCAGCCAACATA,3.41,2.92,-0.294,-0.634,-0.137,-0.178,-0.0256,-0.138,-0.397,0.298,0.348,-0.294,-0.378,0.0607,-0.201,0.829,-0.305,0.0574
CCGAGTAGGTCATGGGGCATTCAGGCAACGGTGA,5.78,6.73,0.331,-0.486,2.5,2.15,-0.103,3.58,0.815,3.78,3.25,4.34,4.44,0.881,3.87,2.45,0.499,0.642
ACAGACAGGTGAGTGAAGTTAACTCAGCTGGACG,0.505,0.404,-0.391,-0.406,-0.447,-0.325,-0.705,-0.744,-0.259,0.258,-0.414,-0.0567,0.156,-0.397,0.359,-0.189,-1.01,-0.612
TCTAGTTGGTCAAAGGTCATACACTCGAAATGCG,3.45,5.82,1.78,2.27,4.5,6.04,3.03,7.27,3.78,4.73,5.06,6.94,5.49,2.31,8.07,4.15,1.94,3.4
CCTACTGGGCCAAAGGTCATTGTTTCCAATGCTC,5.12,6.92,2.88,1.37,5.48,5.37,1.86,6.23,1.11,4.16,4.48,5.41,3.97,1.26,5.82,3.29,0.832,2.26
CAAACTAGGTCAAATGTCAAAGTCGAGCCAACCA,8.77,8.6,1.94,1.58,2.71,3.16,0.325,4.96,1.02,4.26,3.4,5.2,5.17,2.58,5.14,3.36,0.944,1.05
